In PubChem BioAssay AID1159580 (chemical genetic matrix, 2015):
Hit rate of the full screen: of about 5,500 compounds, about 2,000 (36%) were called active. Not shown: some 18% with an inconclusive outcome. No stated cut-off is given here; in the data, active means normalized growth mostly below about 0.91 (no sharp cut-off); inconclusive means no clear call, values can overlap the other calls; inactive means mostly above about 0.92. Some of the results follow.

Assay: chemical genetic growth profiling, strain panel (AID 1159580);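 further: tested at 20 µM; growth read once vehicle control cultures reached saturation at 30 °C; 1 = growth at the plate median or of vehicle wells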
Details: S. cerevisiae deletion strains, growth OD
[1] = locus YAL040C, strain CLN3, stronger effect = lower value
[2] = locus YCL061C, strain MRC1 (second series), stronger effect = lower value
[3] = locus YDR363W, strain ESC2, stronger effect = lower value
[4] = locus YER002W, strain NOP16, stronger effect = lower value
[5] = locus YGR078C, strain PAC10, stronger effect = lower value
[6] = locus YJR075W, strain HOC1, stronger effect = lower value
[7] = locus YMR263W, strain SAP30, stronger effect = lower value
[8] = locus YMR307W, strain GAS1, stronger effect = lower value
[9] = locus YNL128W, strain TEP1, stronger effect = lower value
[10] = locus YNL175C, strain NOP13, stronger effect = lower value
[11] = locus YNL197C, strain WHI3, stronger effect = lower value
[12] = locus YNL224C, strain SQS1, stronger effect = lower value
[13] = locus YNL322C, strain KRE1, stronger effect = lower value
[14] = locus YOR083W, strain WHI5 (second series), stronger effect = lower value

Measured: normalized growth

CCCN1CCCC2Cc3[nH]ncc3CC21 (centres undefined)
inactive: [1] 0.972 | [2] 1 | locus YDR150W, strain NUM1, stronger effect = lower value 0.995 | [3] 1.02 | [4] 0.992 | [5] 0.997 | locus YGR229C, strain SMI1, stronger effect = lower value 0.989 | [6] 1 | [7] 0.997 | [8] 0.992 | [9] 0.989 | locus YNL153C, strain GIM3, stronger effect = lower value 1.1 | [10] 0.994 | [11] 0.992 | [12] 0.98 | [13] 1.02 | [14] 0.986 | locus YPL241C, strain CIN2, stronger effect = lower value 1

CC(C)NP(=O)(NC(C)C)OP(=O)(NC(C)C)NC(C)C
inactive: [1] 0.983 | [2] 1 | [3] 0.998 | [4] 0.995 | [5] 0.991 | [6] 1.01 | [7] 0.991 | [8] 0.995 | [9] 0.99 | [10] 0.991 | [11] 0.995 | [12] 0.991 | [13] 1.01 | [14] 0.991 | locus YPL055C, strain LGE1, stronger effect = lower value 1.01

Cc1csc2c(N3CCN(C(=S)Nc4ccc(C(F)(F)F)cc4)CC3)ncnc12
inactive: locus YAR019C, strain CDC15, stronger effect = lower value 0.985 | locus YBL105C, strain PKC1, stronger effect = lower value 0.989 | locus YBR135W, strain CKS1, stronger effect = lower value 0.981 | locus YBR136W, strain MEC1, stronger effect = lower value 0.982 | locus YBR160W, strain CDC28, stronger effect = lower value 0.979 | locus YDL017W, strain CDC7, stronger effect = lower value 0.992 | locus YDL028C, strain MPS1, stronger effect = lower value 0.981 | locus YDL101C, strain DUN1, stronger effect = lower value 0.988 | locus YDL108W, strain KIN28, stronger effect = lower value 0.99 | locus YDL132W, strain cdc53, stronger effect = lower value 0.998 | locus YDL214C, strain PRR2, stronger effect = lower value 0.956 | locus YDR052C, strain DBF4, stronger effect = lower value 0.999 | locus YDR054C, strain cdc34, stronger effect = lower value 0.997 | locus YDR226W, strain ADK1, stronger effect = lower value 0.997 | locus YDR477W, strain SNF1, stronger effect = lower value 0.983 | locus YER123W, strain YCK3, stronger effect = lower value 0.937 | locus YER133W, strain GLC7, stronger effect = lower value 0.974 | locus YFL009W, strain cdc4, stronger effect = lower value 0.992 | locus YFL029C, strain CAK1, stronger effect = lower value 0.991 | locus YFR003C, strain YPI1, stronger effect = lower value 0.992 | locus YFR019W, strain FAB1, stronger effect = lower value 0.965 | locus YFR028C, strain CDC14, stronger effect = lower value 0.978 | locus YGR040W, strain KSS1, stronger effect = lower value 0.959 | locus YGR052W, strain FMP48, stronger effect = lower value 1.02 | locus YGR092W, strain DBF2, stronger effect = lower value 0.972 | locus YHR030C, strain SLT2, stronger effect = lower value 0.979 | locus YHR079C, strain IRE1, stronger effect = lower value 0.991 | locus YHR082C, strain KSP1, stronger effect = lower value 1.04 | locus YHR205W, strain SCH9, stronger effect = lower value 0.919 | locus YIL147C, strain SLN1, stronger effect = lower value 0.992 | locus YJL095W, strain BCK1, stronger effect = lower value 0.982 | locus YJL128C, strain PBS2, stronger effect = lower value 0.96 | locus YJL157C, strain FAR1, stronger effect = lower value 0.944 | locus YJR016C, strain ILV3, stronger effect = lower value 0.993 | locus YJR066W, strain TOR1 (second series), stronger effect = lower value 0.928 | locus YJR066W, strain TOR1, stronger effect = lower value 1.06 | locus YKL048C, strain ELM1, stronger effect = lower value 0.965 | locus YKL067W, strain YNK1, stronger effect = lower value 0.963 | locus YKL101W, strain HSL1, stronger effect = lower value 0.944 | locus YKL193C, strain SDS22, stronger effect = lower value 0.986 | locus YKL203C, strain TOR2, stronger effect = lower value 1.03 | locus YLR133W, strain CKI1, stronger effect = lower value 0.959 | locus YLR403W, strain SFP1, stronger effect = lower value 0.956 | locus YML070W, strain DAK1, stronger effect = lower value 0.924 | locus YMR001C, strain CDC5, stronger effect = lower value 1 | locus YMR205C, strain PFK2 (second series), stronger effect = lower value 0.949 | locus YMR277W, strain FCP1, stronger effect = lower value 0.987 | locus YNL006W, strain LST8, stronger effect = lower value 0.988 | locus YNL020C, strain ARK1, stronger effect = lower value 0.956 | locus YNL161W, strain CBK1, stronger effect = lower value 0.98 | locus YNL183C, strain NPR1, stronger effect = lower value 0.996 | locus YNL207W, strain RIO2, stronger effect = lower value 0.978 | locus YNL222W, strain SSU72, stronger effect = lower value 0.991 | locus YNL307C, strain MCK1 (second series), stronger effect = lower value 0.937 | locus YOL078W, strain AVO1, stronger effect = lower value 0.992 | locus YOL136C, strain PFK27, stronger effect = lower value 0.922 | locus YOR061W, strain CKA2, stronger effect = lower value 0.964 | locus YOR119C, strain RIO1, stronger effect = lower value 1.03 | locus YOR231W, strain MKK1, stronger effect = lower value 0.928 | locus YOR329C, strain SCD5, stronger effect = lower value 0.986 | locus YPL031C, strain PHO85, stronger effect = lower value 0.986 | locus YPL153C, strain RAD53, stronger effect = lower value 0.979 | locus YPL204W, strain HRR25, stronger effect = lower value 0.941 | locus YPL209C, strain IPL1, stronger effect = lower value 0.984 | locus YPL256C, strain CLN2, stronger effect = lower value 0.942 | locus YPR025C, strain CCL1, stronger effect = lower value 0.982 | locus YPR106W, strain ISR1, stronger effect = lower value 0.975 | locus YPR111W, strain DBF20, stronger effect = lower value 0.977 | strain NNK1, stronger effect = lower value 0.967 | strain TSCII, stronger effect = lower value 0.992
active: locus YLR113W, strain HOG1, stronger effect = lower value 0.826
